The structures appear in SMILES notation. Records with an inconclusive call do not appear. The source made the active and inactive calls. Rule for the calls, unless noted: active = hit-call score of the fitted dose curve at least 0.9, where 1 is the maximum; inactive = score below 0.9.

For experiment [1], the target named is human Vitamin D Receptor (VDR), VDR (gene 7421) (UniProt P11473). As to the kind of experiment: ATG_VDR_TRANS: Attagene TRANS-FACTORIAL HepG2 Assay for human Vitamin D Receptor (VDR) (AID 2283022; active = hit-call score of the fitted dose curve at least 0.9, where 1 is the maximum). An outline of the steps: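 HepG2 cells were transiently transfected with GAL4-UAS reporter units and a chimeric VDR-Gal4 construct, then dosed for 24 hours. Reporter mRNA was quantified by RT-PCR, fluorescent labeling, HpaI digestion and capillary electrophoresis; gain of signal analysed vs DMSO.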
Sequence of human Vitamin D Receptor (VDR), VDR (gene 7421) (P11473 whole entry, looked up, the tested form may be a part): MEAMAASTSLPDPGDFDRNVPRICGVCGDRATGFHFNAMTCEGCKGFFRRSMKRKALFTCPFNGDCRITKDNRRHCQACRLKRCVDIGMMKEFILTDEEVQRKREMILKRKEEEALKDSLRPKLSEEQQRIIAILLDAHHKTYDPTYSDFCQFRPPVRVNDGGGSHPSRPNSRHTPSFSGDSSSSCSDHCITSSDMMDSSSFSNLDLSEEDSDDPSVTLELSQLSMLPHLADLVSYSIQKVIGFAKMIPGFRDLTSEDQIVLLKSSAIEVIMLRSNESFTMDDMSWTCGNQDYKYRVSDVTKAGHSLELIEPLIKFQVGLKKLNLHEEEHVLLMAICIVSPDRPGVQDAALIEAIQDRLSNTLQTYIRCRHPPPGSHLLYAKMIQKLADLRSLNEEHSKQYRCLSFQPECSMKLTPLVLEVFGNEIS

Read-out in experiment [2]: Interleukin-8 (IL8), CXCL8 (gene 3576)
As to the kind of experiment: BSK_3C_IL8: BioMAP Diversity Plus: 3C Assay for Interleukin-8 (IL8) Biomarker Activity (AID 2283020). To be noted: primary human endothelial cells (HUVEC); actives raise or lower the signal. The method in brief:
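Endothelial primary cells of human umbilical vein origin are dosed with chemical; after 24 h the IL-8 biomarker is measured by ELISA, and concentration–response is fitted in both directions versus DMSO.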

Read-out in experiment [3]: Monokine induced gamma interferon (MIG), CXCL9 (gene 4283)
The experiment can be described thus: BSK_3C_MIG: BioMAP Diversity Plus: 3C Assay for Monokine induced gamma interferon (MIG) Biomarker Activity (AID 2283021).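 For AC50: MIG protein level measured by immunoassay in the treated endothelial cultures.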 To be noted: primary human endothelial cells (HUVEC); actives raise or lower the signal. The method in brief:
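Endothelial primary cells (human umbilical vein) are dosed with test chemical in the 3C system. MIG levels are measured by ELISA at 24 h and fitted in both directions relative to DMSO.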

A short description of experiment [4]: BSK_3C_SRB: Viability Assessment in the BioMAP Diversity Plus: 3C Assay (AID 2283023).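 Note: fitted both ways against DMSO so a hit may be signal rise or drop.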 The settings on record: primary human endothelial cells (HUVEC). The method in brief:
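Human umbilical vein endothelial cells in the 3C system, treated 24 h. Total protein measured by 0.1% sulforhodamine B staining after 10% TCA fixation, read at 560 nm; bidirectional fit versus DMSO.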

Read-out in experiment [5]: Matrix Metallopeptidase 1 (MMP1), MMP1 (gene 4312)
As to the kind of experiment: BSK_BE3C_MMP1: BioMAP Diversity Plus: BE3C Assay for Matrix Metallopeptidase 1 (MMP1) Biomarker Activity (AID 2283024). The settings on record: primary human bronchial epithelial cells; actives raise or lower the signal. The method in brief:
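MMP1 signal, measured by ELISA after a 24 h chemical exposure of human primary bronchial epithelial cells, is analysed with bidirectional fitting using DMSO as negative control.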

Read-out in experiment [6]: Pselectin, SELP (gene 6403)
As to the kind of experiment: BSK_4H_Pselectin: BioMAP Diversity Plus: 4H Assay for Pselectin Biomarker Activity (AID 2283026). The settings on record: primary human endothelial cells (HUVEC); actives raise or lower the signal. An outline of the steps:
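Endothelial primary cells (human umbilical vein) are dosed, incubated 24 h, and assayed for surface P-selectin by ELISA; responses in either direction are fitted relative to the DMSO negative control.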

Experiment [7] is described as follows: BSK_4H_SRB: Viability Assessment in the BioMAP Diversity Plus: 4H Assay (AID 2283027).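 For AC50: curves fitted both ways versus DMSO so AC50 may be loss or gain.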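 Note: cells exposed to compound for 24 h before staining.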 The settings on record: primary human endothelial cells (HUVEC). The method in brief: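 HUVEC, 24 h post-dose; 10% TCA fix, 0.1% SRB stain, A560 nm. Total protein = overt cytotoxicity, parallel to biomarker read. Bidirectional fit vs DMSO baseline.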
Experiment [8] is described as follows: BSK_BE3C_SRB: Viability Assessment in the BioMAP Diversity Plus: BE3C Assay (AID 2283028).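 For AC50: fitted both ways so AC50 may mark signal gain or loss versus DMSO.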 The settings on record: primary human bronchial epithelial cells. An outline of the steps: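 Human bronchial epithelial primary cells in confluent culture, 24 h after chemical dosing; total protein by 0.1% SRB staining after 10% TCA fixation, read at 560 nm. Bidirectional fitting versus DMSO baseline.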

Read-out in experiment [9]: Thrombomodulin, THBD (gene 7056)
As to the kind of experiment: BSK_3C_Thrombomodulin: BioMAP Diversity Plus: 3C Assay for Thrombomodulin Biomarker Activity (AID 2283029). The settings on record: primary human endothelial cells (HUVEC); actives raise or lower the signal. The method in brief:
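Endothelial cells from umbilical vein are dosed with test chemical and incubated 24 h. Thrombomodulin is then quantified by ELISA, with DMSO serving as negative control and activity baseline.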

Read-out in experiment [10]: Urokinase-type plasminogen activator receptor (uPAR), PLAUR (gene 5329)
The experiment can be described thus: BSK_4H_uPAR: BioMAP Diversity Plus: 4H Assay for Urokinase-type plasminogen activator receptor (uPAR) Biomarker Activity (AID 2283030). The settings on record: primary human endothelial cells (HUVEC); actives raise or lower the signal. An outline of the steps: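 Human umbilical vein endothelial cells in the 4H system, 24 h after chemical dosing. Cell-surface uPAR measured by ELISA, fitted in both directions versus DMSO; cytotoxicity checked by SRB total protein in parallel cultures.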

Read-out in experiment [11]: Vascular endothelial growth factor receptor 2 (Homo sapiens) (UniProt P35968)
The experiment can be described thus: BSK_4H_VEGFRII: BioMAP Diversity Plus: 4H Assay for Vascular endothelial growth factor receptor 2 (VEGFR2) Biomarker Activity (AID 2283031).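 For AC50: cell-surface VEGFR2 protein level quantified by ELISA.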 The settings on record: primary human endothelial cells (HUVEC); actives raise or lower the signal. The method in brief: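 Primary human umbilical vein endothelial cells (4H system), 24 h exposure; cell-surface VEGFR2 measured by ELISA. Bidirectional fitting versus DMSO; cytotoxicity checked in parallel by SRB total-protein staining.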

Read-out in experiment [12]: Human Leukocyte Antigen - DR isotype (HLADR), HLA-DRA (gene 3122)
As to the kind of experiment: BSK_BE3C_HLADR: BioMAP Diversity Plus: BE3C Assay for Human Leukocyte Antigen - DR isotype (HLADR) Biomarker Activity (AID 2283032). To be noted: primary human bronchial epithelial cells; actives raise or lower the signal. An outline of the steps: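 Chemicals are dosed onto BE3C bronchial epithelial cultures of human origin and left 24 h. HLA-DR is then measured by ELISA, and the endpoint is fitted in both directions using DMSO as the activity baseline.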

Read-out in experiment [13]: Vascular cell adhesion molecule 1 (VCAM1), VCAM1 (gene 7412)
As to the kind of experiment: BSK_4H_VCAM1: BioMAP Diversity Plus: 4H Assay for Vascular cell adhesion molecule 1 (VCAM1) Biomarker Activity (AID 2283033).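 For outcome: cell-surface VCAM-1 protein measured by ELISA.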 The settings on record: primary human endothelial cells (HUVEC); actives raise or lower the signal. The method in brief:
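Chemicals are added to primary human umbilical vein endothelial cells. After 24 h, VCAM-1 levels are measured by ELISA. Values come from bidirectional fitting referenced to DMSO.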

Read-out in experiment [14]: Interferon-gamma inducible Protein 10 (IP10), CXCL10 (gene 3627)
As to the kind of experiment: BSK_BE3C_IP10: BioMAP Diversity Plus: BE3C Assay for Interferon-gamma inducible Protein 10 (IP10) Biomarker Activity (AID 2283034). To be noted: primary human bronchial epithelial cells; actives raise or lower the signal. The method in brief:
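IP-10 quantified by ELISA serves as the endpoint. Cells: primary human bronchial epithelium, read 24 h after compound addition. Activity is derived by bidirectional fitting with DMSO as negative control.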

Read-out in experiment [15]: Monokine induced gamma interferon (MIG), CXCL9 (gene 4283)
The experiment can be described thus: BSK_BE3C_MIG: BioMAP Diversity Plus: BE3C Assay for Monokine induced gamma interferon (MIG) Biomarker Activity (AID 2283035). The settings on record: primary human bronchial epithelial cells; actives raise or lower the signal. An outline of the steps:
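Dose cells (human primary bronchial epithelial), incubate 24 h, quantify MIG by ELISA, then fit concentration–response in both directions relative to DMSO control.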

Read-out in experiment [16]: Transforming growth factor beta 1 (TGFb1), TGFB1 (gene 7040)
As to the kind of experiment: BSK_BE3C_TGFb1: BioMAP Diversity Plus: BE3C Assay for Transforming growth factor beta 1 (TGFb1) Biomarker Activity (AID 2283036;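 for outcome: TGF-b1 protein level measured by ELISA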). To be noted: primary human bronchial epithelial cells; actives raise or lower the signal. The method in brief: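 Bronchial epithelial primary cells are treated with test chemical, then TGF-b1 is quantified by ELISA after 24 hours. Values derive from bidirectional fitting against DMSO, with cytotoxicity checked by SRB staining in parallel cultures.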

Read-out in experiment [17]: Plasminogen activator inhibitor-1 (PAI1), SERPINE1 (gene 5054)
As to the kind of experiment: BSK_BE3C_PAI1: BioMAP Diversity Plus: BE3C Assay for Plasminogen activator inhibitor-1 (PAI1) Biomarker Activity (AID 2283037). To be noted: primary human bronchial epithelial cells; actives raise or lower the signal. An outline of the steps: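 Values derive from bidirectional fitting against DMSO baseline of PAI-1 levels, measured by ELISA in human bronchial epithelial cells 24 h after compound addition.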

Read-out in experiment [18]: urokinase plasminogen activator (uPA), PLAU (gene 5328)
As to the kind of experiment: BSK_BE3C_uPA: BioMAP Diversity Plus: BE3C Assay for urokinase plasminogen activator (uPA) Biomarker Activity (AID 2283038).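 For outcome: uPA protein level quantified by ELISA in cell cultures; uPA read one day after compound addition.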 To be noted: primary human bronchial epithelial cells; actives raise or lower the signal. The method in brief: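 Primary human bronchial epithelial cells, uPA measured by ELISA 24 h after dosing. Bidirectional change relative to DMSO; cytotoxicity checked in parallel cultures by sulforhodamine B total-protein staining.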

Read-out in experiment [19]: Urokinase-type plasminogen activator receptor (uPAR), PLAUR (gene 5329)
As to the kind of experiment: BSK_BE3C_uPAR: BioMAP Diversity Plus: BE3C Assay for Urokinase-type plasminogen activator receptor (uPAR) Biomarker Activity (AID 2283039).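 For outcome: cells exposed to compound for one day before measurement.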 To be noted: primary human bronchial epithelial cells; actives raise or lower the signal. The method in brief: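 Steps: dose human primary bronchial epithelial cells, incubate 24 h, measure uPAR by ELISA, then fit gain- or loss-of-signal response bidirectionally relative to DMSO.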

A short description of experiment [20]: BSK_3C_Vis: BioMAP Diversity Plus: 3C Assay for Morphology Visualization (AID 2283025).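 Note: fitted both ways so gain or loss versus DMSO counts.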 To be noted: primary human endothelial cells (HUVEC). The method in brief:
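Morphology read by light microscopy serves as a background control for the multiplexed 3C assay in human umbilical vein endothelial cells, taken 24 h after dosing, with DMSO as the negative control and bidirectional curve fitting.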

Consider `CC(C)[C@@H]1CC[C@@H](C)C[C@H]1O`, for which, in experiment [1], the result was inactive.

A word on the AC50: it is the concentration giving half of the maximal activity seen. Take `NC(=NCCCCCCN=C(N)/N=C(\N)Nc1ccc(Cl)cc1)/N=C(\N)Nc1ccc(Cl)cc1`: the AC50 in [2] is 3.88 µM (active); in experiment [3], 9.77 µM (active); in experiment [4] it was 4.85 µM (active); in experiment [5], 3.14 µM (active); in experiment [6], 4.81 µM (active); in experiment [7], 4.85 µM (active). In addition, the half-maximal activity concentration (AC50) is 4.74 µM (active) in experiment [8]; 6.15 µM (active) in experiment [9]; 4.47 µM (active) in experiment [10]; 4.47 µM (active) in [11]; 3.83 µM (active) in experiment [12]; 5.68 µM (active) in experiment [13]. The AC50 in [14] is 4.26 µM (active); in [15], 11.9 µM (active); in experiment [17] it was 1.46 µM (active); in experiment [18], 3.31 µM (active); in experiment [19], 3.1 µM (active). Moreover, in [16], the outcome was inactive.

Consider `Cc1cncc(C)c1`, for which the compound was classed as inactive in experiment [1].

For `Cc1cc(=O)oc2cc(O)ccc12`, the result in experiment [1] was inactive.

For `CCN(CCC#N)c1ccccc1`, the call in [1] was inactive.

In the case of `CCCCCCc1ccc(N)cc1`, the outcome in experiment [1] was inactive.

For the compound `CCCCCCCCCCCCOS(=O)(=O)O`, the result in experiment [2], in [3], in experiment [5], in [20], in experiment [6] and in experiment [7] was inactive. The result in [9], in [10], in experiment [11] and in experiment [13] was inactive. Besides, the half-maximal activity concentration (AC50) in experiment [8] is 32.6 µM (active); in experiment [12], 26.2 µM (active); in [14], 12.5 µM (active); in experiment [15], 26.4 µM (active); in [16], 28.7 µM (active); in experiment [17] it was 33.3 µM (active). For the same compound, the concentration at half-maximal activity (AC50) in [18] was 31.6 µM (active); in [19], 32.8 µM (active).

Consider `C=CC(=O)OCCC(F)(F)C(F)(F)C(F)(F)C(F)(F)C(F)(F)C(F)(F)C(F)(F)C(F)(F)F`, for which the outcome in [2], in [3], in experiment [4], in [5], in experiment [6] and in [7] was inactive. Moreover, the outcome in experiment [8], in experiment [9], in experiment [10], in experiment [11], in experiment [12] and in experiment [13] was inactive. For the same compound, the outcome in experiment [14], in [15], in [17], in experiment [18] and in experiment [19] was inactive.

With `CCCCC(CC)C(=O)O` (centres undefined), the outcome in experiment [2], in experiment [3], in experiment [4], in [5], in experiment [20] and in experiment [6] was inactive. In addition, the result in experiment [7], in experiment [8], in experiment [9], in experiment [10], in experiment [11] and in [12] was inactive. The result in experiment [13], in experiment [14], in [15], in experiment [16], in experiment [17] and in experiment [18] was inactive. Moreover, the result in experiment [19] was inactive.

`CCO[Si](C)(C)OCC`: the compound was classed as inactive in experiment [1].

Turning to `CCCCCCCCCCCCCC[n+]1ccccc1`, the call in experiment [1] was inactive.
